The source of these data is the OligoGym collection.
Also: reference of the scale not given here.

The first assay deals with CTSH. The assay is described as follows: pooled miR-30 sensor sort-seq; sequence = guide strand. The settings on record: shRNA.
TCTATACATCATGAAGTCCTGA had a sensor-assay potency score (higher = more potent) of 0.44.

TTAGACATCCATGACTTGAAGT gave a sensor-assay potency score (higher = more potent) of -0.899.

In the case of TTCTCCATACCCAACAGCCAGT, the sensor-assay potency score (higher = more potent) was -1.28.

The sequence TTCTATACATCATGAAGTCCTG displayed a sensor-assay potency score (higher = more potent) of -0.782.

TGTGATGTTGGCTACATCCTTG: the sensor-assay potency score (higher = more potent) was -0.0306.

TATATGTGGAAAGTAGCCCTTC: the sensor-assay potency score (higher = more potent) was 0.309.

TACATCCTTGACAAAGCCGATG returned a sensor-assay potency score (higher = more potent) of -1.28.

On to TTTTATGGCAGGAAGTACTGGA, for which the sensor-assay potency score (higher = more potent) came out at 0.401.

Regarding TTGTTGTACAGGATATACTCGA, the sensor-assay potency score (higher = more potent) worked out at 0.136.

Consider TGCTTAGACATCCATGACTTGA, for which the sensor-assay potency score (higher = more potent) is -1.27.

Sequence AAGGACAGCATCTTTCCGGTTG registered a sensor-assay potency score (higher = more potent) of 0.018.

For the next assay, the target named is CUZD1. Described as above. The settings on record: shRNA.
Turning to TTTGCTTATAATAACTCTCATC, the sensor-assay potency score (higher = more potent) is -0.82.

As for TTTGTATTACATCATCTTCTGT, the sensor-assay potency score (higher = more potent) is -0.716.

TTGATTAGGTCGTAGGTTGGAG: the sensor-assay potency score (higher = more potent) was determined as 0.0207.

Regarding TTTAGTTGCAAGTTATTCCCAT, the sensor-assay potency score (higher = more potent) came to 0.389.

Consider TATATGAAGAAATGTCTCGTTT, for which the sensor-assay potency score (higher = more potent) is -0.417.

Take TTTGACTTTGTATTACATCATC: the sensor-assay potency score (higher = more potent) is -1.5.

TTGAAGTTTAGTTTTATCTTGT had a sensor-assay potency score (higher = more potent) of 0.539.

For the sequence TATCTTGTAATCTTTCTCCACT, the sensor-assay potency score (higher = more potent) is -0.514.

Sequence AAATACAGGAACATAGTCGTTT returned a sensor-assay potency score (higher = more potent) of 0.0357.

For the sequence TTGTATTACATCATCTTCTGTT, the sensor-assay potency score (higher = more potent) is 0.486.

TTCTGATTGTACCACATCCATT returned a sensor-assay potency score (higher = more potent) of -1.82.

Take TTACACTGCAGATACACAGAGC: the sensor-assay potency score (higher = more potent) is -0.444.

The target of a further assay is CWF19L2. Described as above. The settings on record: shRNA.
The sequence TTCTACTTTGTTTCTCAGCTTG returned a sensor-assay potency score (higher = more potent) of 0.279.

Regarding TAATCTTTCTTCACTGTTCTTG, the sensor-assay potency score (higher = more potent) is 0.0595.

As for TTAGATTCTCTTCTACACGTTT, the sensor-assay potency score (higher = more potent) is -0.587.

The sequence TTTACTAAGTCTGATTCTCTAC gave a sensor-assay potency score (higher = more potent) of -0.315.

The sequence TTAGCCAGCTTAATCCACCATC returned a sensor-assay potency score (higher = more potent) of 0.0576.

With TTAGTAATCGATGACACACTAC, the sensor-assay potency score (higher = more potent) was -0.494.

For TTGCAGTATCTGTTGTAGCATA, the sensor-assay potency score (higher = more potent) was -0.923.

TAAATTAACTGAACAATTCGGA came in with a sensor-assay potency score (higher = more potent) of 0.661.

As for TGTTGTAGCATATCTATCCCTT, the sensor-assay potency score (higher = more potent) is -0.316.

TTTCTTGACAATTTTGTGCTTT showed a sensor-assay potency score (higher = more potent) of 0.803.

Consider TAATCCACCATCTTCTACCACT, for which the sensor-assay potency score (higher = more potent) is -1.06.

In turn, TTGTTTCTCAGCTTGTTCCTTC registered a sensor-assay potency score (higher = more potent) of 0.329.

Another assay has as its target CXCL1. The description is as above. The settings on record: shRNA.
TTCCGCCCATTCTTGAGTGTGG displayed a sensor-assay potency score (higher = more potent) of -0.98.

TTAACTATGGGGGATGCAGGAT returned a sensor-assay potency score (higher = more potent) of -1.04.

TGATTTTCTTAACTATGGGGGA came in with a sensor-assay potency score (higher = more potent) of -0.639.

The sequence ACACTTTGGATGTTCTTGGGGT gave a sensor-assay potency score (higher = more potent) of -0.0598.

With TAACTATGGGGGATGCAGGATT, the sensor-assay potency score (higher = more potent) was -1.31.
